# Test results from PubChem BioAssay (NCATS).
# Results filed as inconclusive are left out. A call without a number means that no potency is given here. Calls of active or inactive are those of the source. Calls follow the shape of the dose curve; as a rule, active = well fitted inhibition curve with a large enough effect; inconclusive = small, poorly fitted or top-dose-only effect; inactive = flat fitted curve, though single readings scatter.
# Columns and labels:
# Experiment in all cases: qHTS profiling for inhibitors of Plasmodium falciparum proliferation (AID 504749); also: nearly all actives have a fitted effect of over 60% in size
# Conditions in all cases: P. falciparum in erythrocytes, SYBR Green DNA, 72 h; series mostly up to 28.7 µM
# DIV30 = test system: DIV30
# In short: (§1)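 Readout was DNA-dye fluorescence from lysed cultures, ex 485/em 535 nm. Parasitized red cells had grown 72 h with compound; data scaled between 0.29 uM artemisinin and DMSO wells and corrected using vehicle-only plates.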
# ECU = test system: ECU
# In short: as §1
# FAB9 = test system: FAB9
# In short: as §1
# JCK = test system: JCK
# In short: as §1
# N140 = test system: N140
# In short: as §1
# P93_24 = test system: P93_24
# In short: as §1
# PAD = test system: PAD
# In short: as §1
# PC26 = test system: PC26
# In short: as §1
# PC49 = test system: PC49
# In short: as §1
# SC27B = test system: SC27B
# In short: as §1
# TAB109 = test system: TAB109
# In short: as §1
# TAB113 = test system: TAB113
# In short: as §1
# GB4 = test system: GB4
# In short: as §1
# HB3 = test system: HB3
# In short: as §1
# ICS = test system: ICS
# In short: as §1
# P94_40 = test system: P94_40
# In short: as §1
# PC15 = test system: PC15
# In short: as §1
# TAB165 = test system: TAB165
# In short: as §1
# W2 = test system: W2
# In short: as §1
# Dd2 = test system: Dd2
# In short: as §1
# Potency is read from the fitted curve at half-maximal effect.
Structure (SMILES),Potency (DIV30),Potency (ECU),Potency (FAB9),Potency (JCK),Potency (N140),Potency (P93_24),Potency (PAD),Potency (PC26),Potency (PC49),Potency (SC27B),Potency (TAB109),Potency (TAB113),Potency (GB4),Potency (HB3),Potency (ICS),Potency (P94_40),Potency (PC15),Potency (TAB165),Potency (W2),Potency (Dd2)
CC1CCC(C(C)C)C(OC(=O)c2ccccc2N)C1 (stereo not given),inactive,inactive,inactive,inactive,inactive,inactive,inactive,inactive,inactive,inactive,inactive,inactive,,,,,,,,
c1csc(C2(N3CCCCC3)CCCCC2)c1,inactive,inactive,inactive,inactive,inactive,inactive,inactive,inactive,inactive,inactive,inactive,inactive,inactive,inactive,inactive,inactive,inactive,inactive,9.53 µM (active),
CCN(CC)C(=O)/C(Cl)=C(\C)OP(=O)(OC)OC,,inactive,inactive,inactive,inactive,inactive,inactive,,inactive,inactive,inactive,inactive,,inactive,inactive,inactive,inactive,inactive,,inactive
c1ccc(C2(N3CCCC3)CCCCC2)cc1,,,,inactive,12.6 µM (active),5.62 µM (active),,13.5 µM (active),,,7.94 µM (active),,12 µM (active),,,inactive,,12.6 µM (active),7.57 µM (active),12.6 µM (active)
CC12NC(Cc3ccccc31)c1ccccc12 (stereo not given),inactive,inactive,inactive,inactive,inactive,10 µM (active),inactive,inactive,inactive,,2.82 µM (active),,,inactive,,,inactive,,4.26 µM (active),11.2 µM (active)
CCCN1CCCC2Cc3[nH]ncc3CC21 (stereo not given),,inactive,inactive,inactive,inactive,inactive,inactive,,inactive,inactive,inactive,inactive,,inactive,inactive,inactive,inactive,inactive,,inactive
CCOc1ccc2c3c1O[C@H]1[C@@H](O)C=C[C@H]4[C@@H](C2)N(C)CC[C@@]341,,inactive,inactive,inactive,inactive,inactive,inactive,,inactive,inactive,,inactive,,inactive,inactive,inactive,inactive,inactive,,inactive
C=CCC1(C(C)CCC)C(=O)N=C(S)NC1=O (stereo not given),,inactive,inactive,inactive,inactive,inactive,inactive,,inactive,inactive,inactive,inactive,,inactive,inactive,inactive,inactive,inactive,inactive,inactive
CN1CCCC(=C(c2cccs2)c2cccs2)C1,,inactive,inactive,inactive,,,,,,,,,8.49 µM (active),inactive,,,inactive,,4.78 µM (active),11.2 µM (active)
CNC1(c2ccccc2Cl)CCCCC1=O (stereo not given),inactive,inactive,inactive,inactive,inactive,inactive,,inactive,inactive,inactive,inactive,inactive,12 µM (active),inactive,inactive,inactive,inactive,inactive,4.78 µM (active),
COCC(C)N(C(=O)CCl)c1c(C)csc1C (stereo not given),,inactive,inactive,inactive,inactive,inactive,inactive,inactive,inactive,inactive,inactive,inactive,inactive,inactive,,inactive,inactive,inactive,inactive,inactive
CC(=O)O[C@H]1CC[C@H]2[C@@H]3CCC4=CC(=O)CCC4=C3C=C[C@]12C,inactive,inactive,inactive,inactive,inactive,inactive,inactive,inactive,inactive,inactive,inactive,inactive,,inactive,inactive,,inactive,inactive,inactive,inactive
CCC1(c2ccccc2)C(=O)NC(=O)N(C)C1=O (stereo not given),inactive,,inactive,inactive,,,,,inactive,,,,,11.2 µM (active),3.98 µM (active),inactive,,,6.75 µM (active),inactive
C=CCN=C=S,,inactive,inactive,inactive,inactive,inactive,inactive,,inactive,inactive,inactive,inactive,,inactive,inactive,inactive,inactive,inactive,,inactive
CCOP(=O)(OCC)O/C(=C/Cl)c1ccc(Cl)cc1Cl,,inactive,inactive,inactive,inactive,,inactive,,inactive,,inactive,inactive,,inactive,,,inactive,inactive,,inactive
C/C(=C\c1csc(C)n1)[C@@H]1C[C@@H]2O[C@]2(C)CCC[C@H](C)[C@H](O)[C@@H](C)C(=O)C(C)(C)[C@@H](O)CC(=O)O1,0.0048 µM (active),0.0045 µM (active),,0.0089 µM (active),0.0045 µM (active),0.0035 µM (active),0.0035 µM (active),0.0034 µM (active),,0.005 µM (active),0.0025 µM (active),0.0035 µM (active),0.0019 µM (active),0.0009 µM (active),0.0018 µM (active),0.0028 µM (active),,0.0022 µM (active),0.0013 µM (active),0.0013 µM (active)

Structure (SMILES),Potency (DIV30),Potency (ECU),Potency (FAB9),Potency (JCK),Potency (N140),Potency (P93_24),Potency (PAD),Potency (PC26),Potency (PC49),Potency (SC27B),Potency (TAB109),Potency (TAB113),Potency (GB4),Potency (HB3),Potency (ICS),Potency (P94_40),Potency (PC15),Potency (TAB165),Potency (W2),Potency (Dd2)
O=c1c2ccccc2[se]n1-c1ccccc1,inactive,,inactive,inactive,,,,,inactive,,,11.2 µM (active),,inactive,,,,,,
CCC(=O)O[C@@](Cc1ccccc1)(c1ccccc1)[C@@H](C)CN(C)C,,inactive,inactive,inactive,,,inactive,,,inactive,inactive,inactive,,inactive,,inactive,,inactive,,
C[C@@H](Cc1ccccc1)NCCC(c1ccccc1)c1ccccc1,,3.55 µM (active),inactive,inactive,,,,,inactive,,,,,,3.16 µM (active),,,,2.87 µM (active),
N#CC(C#N)=Cc1cc(O)c(O)c(O)c1,,inactive,,,15.8 µM (active),5.01 µM (active),7.08 µM (active),8.49 µM (active),,,3.98 µM (active),,10.7 µM (active),8.91 µM (active),2.82 µM (active),11.2 µM (active),6.31 µM (active),7.94 µM (active),,6.31 µM (active)
Oc1cc(Cl)c(Cl)cc1Cl,inactive,inactive,inactive,inactive,inactive,inactive,inactive,inactive,inactive,inactive,inactive,inactive,,inactive,,inactive,inactive,inactive,inactive,inactive
c1ccc2cc(CC3=NCCN3)ccc2c1,inactive,inactive,inactive,inactive,inactive,inactive,inactive,inactive,inactive,inactive,inactive,inactive,,inactive,inactive,inactive,inactive,inactive,inactive,inactive
O=S(=O)(O)c1cc(O)ccc1O,inactive,inactive,inactive,inactive,inactive,inactive,inactive,inactive,inactive,inactive,inactive,inactive,,inactive,inactive,inactive,inactive,inactive,inactive,inactive
F/C(COc1ccc2c(c1)[nH]c1ccccc12)=C1/CN2CCC1CC2,10.7 µM (active),,inactive,,10 µM (active),6.31 µM (active),8.91 µM (active),,2.82 µM (active),10 µM (active),7.94 µM (active),,,,3.55 µM (active),,,4.47 µM (active),1.51 µM (active),5.62 µM (active)
O=c1[nH]cc(N(CCCl)CCCl)c(=O)[nH]1,inactive,inactive,inactive,inactive,inactive,inactive,inactive,inactive,inactive,inactive,inactive,inactive,inactive,inactive,,inactive,inactive,inactive,inactive,inactive
C[C@H]1CCC[C@H](O)CCCCCc2cc(O)cc(O)c2C(=O)O1,inactive,,inactive,inactive,,inactive,inactive,,inactive,,inactive,,,inactive,,,inactive,,,inactive
CNC(=O)Oc1ccccc1C(=O)Nc1ccccc1,,11.2 µM (active),inactive,,,,,,,,,,15.1 µM (active),inactive,12.6 µM (active),,inactive,,13.5 µM (active),
c1cc2c(c(NC3=NCCN3)c1)CCCC2,,inactive,inactive,inactive,inactive,inactive,inactive,,,inactive,inactive,inactive,,inactive,,inactive,,inactive,inactive,inactive
CCC1C(C)=NN=C(c2ccc(OC)c(OC)c2)c2cc(OC)c(OC)cc21 (stereo not given),inactive,,inactive,inactive,,,inactive,,inactive,inactive,inactive,inactive,inactive,inactive,8.91 µM (active),inactive,inactive,inactive,,inactive
Cc1sc2ccccc2c1CC1=NCCN1,inactive,inactive,inactive,inactive,inactive,inactive,inactive,inactive,inactive,inactive,inactive,inactive,,inactive,inactive,inactive,,inactive,,inactive
CC(C)Nc1ccc(Nc2ccccc2)cc1,4.78 µM (active),11.2 µM (active),10 µM (active),,7.94 µM (active),7.94 µM (active),10 µM (active),4.78 µM (active),inactive,12.6 µM (active),7.94 µM (active),10 µM (active),5.36 µM (active),,7.08 µM (active),8.91 µM (active),,7.94 µM (active),4.78 µM (active),10 µM (active)
CCCCCCCCOC(=O)c1ccccc1C(=O)OCCCCCCCC,inactive,inactive,inactive,inactive,inactive,,inactive,inactive,inactive,inactive,inactive,inactive,inactive,inactive,,inactive,inactive,inactive,inactive,inactive
